Sampled rows, rich in hits. Any-hit rate of the full collection: about 6.8%.
Pf Dd2 inh: blocks growth of Plasmodium falciparum Dd2 parasites. P. falciparum Dd2 growth, SYBR Green, 72 h; stronger effect = lower value. hit rate 2.3% among 94,000. activity change, % at 10 µM; in the data active means activity change below about -80%; inconclusive means no clear call, values can overlap the other calls
T cruzi growth-1: blocks T. cruzi growth in NIH3T3 culture | T. cruzi beta-gal in NIH3T3, GalScreen luminescence, 90 h | inhibition, % at 8.34 µM | hit rate 5.9% among 77,000;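 active means mean inhibition above about 93%, with at least 55% of replicates each passing it, limit read from the data, passing the limit was not always enough; inconclusive means only one of those two conditions holds; inactive means neither condition holds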
C diff HTS: inhibitors of Clostridium difficile growth; growth activity, negative = inhibition, % at 16 µg/mL (by protocol); AID 1259249; Clostridium difficile clinical isolate growth, OD600, 24 h; stronger effect = lower value; hit rate 0.25% among 86,000;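 active means mean growth activity at or below -80% and every replicate also at or below -80%; inconclusive means mean at or below -80% but some replicate above -80%; inactive means mean growth activity above -80%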;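 further: 0% = DMSO wells and -100% = levofloxacin 16 µg/mL wells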
T cruzi growth-2: inhibitors of T. cruzi proliferation; shares compounds with T cruzi growth-1; T. cruzi beta-gal in NIH3T3, GalScreen luminescence, 90 h; inhibition, % at 8.35 µM; hit rate 72% among 5,600; AID 651739;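 active means mean replicate inhibition above about 95% and at least 55% of replicates individually reaching it, limit read from the data; inconclusive means only one of the two criteria is met; inactive means neither criterion is met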
T cruzi growth-3: inhibitors of T. cruzi proliferation. T. cruzi beta-gal in NIH3T3, GalScreen luminescence, 90 h. inhibition, % at 2.09 µM. hit rate 21% among 5,600. shares compounds with T cruzi growth-1;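 active means mean inhibition above about 95%, with at least 55% of replicates also reaching it, limit read from the data; inconclusive means meets just one of the two conditions; inactive means meets neither condition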;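 further: plate controls were neutral control median for no effect and positive control median for full effect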
3T3 cytotox: cytotoxicity in mouse NIH/3T3 fibroblasts; NIH/3T3 viability, CellTiter-Glo ATP luminescence, 90 h; AID 651742; cytotoxicity (signal decrease), % at 8.35 µM; shares compounds with T cruzi growth-1; hit rate 14% among 5,600;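 active means mean signal decrease across replicates above about 35% based on untreated-well scatter, with enough replicates individually passing, limit read from the data; inconclusive means no rule stated though some were filed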;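 further: 0% = median of neutral control wells and 100% = median of positive control wells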
3T3 cytotox 2: cytotoxicity in mouse NIH/3T3 fibroblasts. shares compounds with T cruzi growth-1. NIH/3T3 viability, CellTiter-Glo ATP luminescence, 90 h. inhibition, % at 24.9 µM. hit rate 56% among 5,600. AID 651744;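 active means mean loss of cell viability signal at or above a set limit, and enough replicates individually reaching it; inconclusive means meets only the mean limit or only the replicate share; inactive means meets neither condition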;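 further: 0% = median of neutral control wells and 100% = median of positive control wells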
* hit, by the source's call; ? = inconclusive; . = not tested or not shown.

SMILES | Pf Dd2 inh | T cruzi growth-1 | C diff HTS | T cruzi growth-2 | T cruzi growth-3 | 3T3 cytotox | 3T3 cytotox 2
C[C@@H]1CCCCO[C@H](CN(C)C(=O)Nc2ccc(C(F)(F)F)cc2)[C@@H](C)CN([C@@H](C)CO)C(=O)c2cc(NC(=O)Cc3ccccc3)ccc2O1 | -89* | ? | -2 | 101* | 114* | 2 | ?
CO[C@H]1CN(C)C(=O)c2ccc(NC(=O)C3CCCC3)cc2OC[C@H](C)N(C)C[C@@H]1C | -7 | . | -1 | . | . | . | .
C[C@@H]1CCCCO[C@@H](CN(C)C(=O)NC2CCCCC2)[C@H](C)CN([C@H](C)CO)C(=O)c2cc(NC(=O)Nc3ccc4c(c3)OCO4)ccc2O1 | -16 | 105* | 0 | 105* | 74 | -1 | -33
C[C@@H]1CN([C@H](C)CO)C(=O)Cc2cc(NS(C)(=O)=O)ccc2O[C@H]1CN(C)Cc1ccc(C(F)(F)F)cc1 | 8 | 52 | 2 | . | . | . | .
C[C@@H]1CN([C@@H](C)CO)C(=O)c2cc(NC(=O)Nc3cccc4ccccc34)ccc2O[C@H]1CN(C)Cc1ccc2c(c1)OCO2 | -4 | 16 | 3 | . | . | . | .
O=C(CC1CC1)Nc1ccc2c(c1)[C@H]1C[C@@H](CC(=O)NC3CCCC3)O[C@H](CO)[C@H]1O2 | 9 | -36 | . | . | . | . | .
COC(=O)C[C@@H]1C[C@@H]2c3cc(NS(=O)(=O)c4ccc(OC)cc4)ccc3O[C@@H]2[C@H](CO)O1 | -4 | -29 | 3 | . | . | . | .
COc1ccc(S(=O)(=O)Nc2ccc3c(c2)C(=O)N([C@H](C)CO)C[C@H](C)[C@H](CN(C)Cc2ccc(-c4ccccc4)cc2)O3)cc1 | 12 | 67 | 31 | . | . | . | .
C[C@@H]1CCCCO[C@H](CN(C)C(=O)Nc2ccc3c(c2)OCO3)[C@H](C)CN([C@@H](C)CO)C(=O)c2cc(N(C)C)ccc2O1 | . | 72 | -3 | . | . | . | .
Cc1cccc(-c2ccc([C@H]3[C@H](CO)N4CCCCN(C(=O)NC(C)C)C[C@@H]34)cc2)c1 | 21 | 106* | -14 | 107* | 64 | 3 | 96*
C[C@@H]1CN([C@H](C)CO)C(=O)c2c(c3ccccc3n2C)-c2ccccc2CO[C@H]1CN(C)S(=O)(=O)c1ccccc1 | -75 | 72 | . | . | . | . | .
C[C@H](CO)N1C[C@H](C)[C@H](CN(C)C(=O)Cc2cccnc2)Oc2ncc(-c3cccnc3)cc2C1=O | 13 | 74 | 0 | . | . | . | .
C[C@H]1CN([C@@H](C)CO)C(=O)c2cccc(NC(=O)NC3CCCCC3)c2O[C@H]1CN(C)Cc1ccc(-c2ccccc2)cc1 | 9 | 74 | 3 | . | . | . | .
C[C@H]1CN([C@@H](C)CO)S(=O)(=O)c2ccc(-c3ccc(F)cc3)cc2O[C@H]1CN(C)C(=O)C1CCC1 | -34 | 80 | . | . | . | . | .
OC[C@H]1CC[C@@H]2O[C@H](CCc3ccc(-c4ccc(F)cc4)cc3)[C@@H](n3cc(C4CC4)nn3)C[C@@H]2O1 | -47 | . | 4 | . | . | . | .
CCCC#Cc1ccc([C@@H]2[C@H](C#N)N(C(=O)C3CCCC3)[C@H]2CO)cc1 | -54 | 99* | 21 | 98* | 106* | 26 | 78*
CNC(=O)C[C@@H]1CC[C@@H]2[C@H](COc3ccc(NC(=O)c4cc(C)on4)cc3C(=O)N2C)O1 | 19 | 16 | 1 | . | . | . | .
C[C@@H](O)C#Cc1ccc([C@H]2[C@H]3CN(C(=O)c4ccncc4)CCCCN3[C@H]2CO)cc1 | -5 | ? | -7 | ? | -7 | 7 | 13
Cc1c(NC(=O)/C(C#N)=C/c2ccc3ccccc3c2)c(=O)n(-c2ccccc2)n1C | . | . | -4 | . | . | . | .
COCCNC(=O)[C@H]1[C@H](CO)[C@H]2Cn3c(ccc(C4=CCCCC4)c3=O)[C@@H]1N2C(=O)C1CCCC1 | -8 | . | -3 | . | . | . | .
Cc1ccc(S(=O)(=O)Nc2ccc3c(c2)C(=O)N([C@H](C)CO)C[C@@H](C)[C@H](CN(C)CC2CCCCC2)OCCCC[C@@H](C)O3)cc1 | -63 | ? | 10 | 102* | 85 | 27 | 104*
O=S(=O)(c1ccccc1)N1CCCCN2[C@H](CO)[C@@H](c3ccc(C#Cc4ccccc4)cc3)[C@H]2C1 | -17 | 103* | 75 | 107* | 103* | 57* | 92*
C[C@H]1CCCCO[C@H](CN(C)C(=O)C2CCCCC2)[C@@H](C)CN([C@@H](C)CO)C(=O)c2cc(NC(=O)Nc3ccc(F)cc3)ccc2O1 | -68 | 79 | -6 | . | . | . | .
N#C[C@H]1[C@@H](c2ccc(C#CCC3CCCC3)cc2)[C@@H](CO)N1C(=O)c1ccccn1 | ? | 97* | -4 | 102* | 112* | -25 | 93*
CNC(=O)C[C@@H]1CC[C@@H]2[C@@H](COc3ccc(NC(=O)Nc4ccccc4)cc3C(=O)N2C)O1 | -3 | -4 | -8 | . | . | . | .
SMILES | Pf Dd2 inh | T cruzi growth-1 | C diff HTS | T cruzi growth-2 | T cruzi growth-3 | 3T3 cytotox | 3T3 cytotox 2
C[C@H]1CN([C@@H](C)CO)C(=O)c2cc(C#Cc3ccccn3)cnc2O[C@H]1CN(C)Cc1cncnc1 | 19 | 72 | -1 | . | . | . | .
CCc1csc(N2[C@@H](C#N)[C@H](c3ccc(C#Cc4ccc(F)cc4)cc3)[C@@H]2CO)n1 | -52 | 106* | 3 | 97* | 110* | -29 | 21
C[C@@H]1CN([C@@H](C)CO)C(=O)c2cc(C3=CCCC3)cnc2O[C@@H]1CN(C)C(=O)c1ccc2c(c1)OCO2 | 16 | . | 2 | . | . | . | .
C[C@@H]1CN([C@@H](C)CO)C(=O)c2cc(NC(=O)Nc3cccc4ccccc34)ccc2O[C@@H](C)CCCCO[C@@H]1CN(C)Cc1ccc(C(F)(F)F)cc1 | -88* | ? | 3 | 107* | 111* | 2 | 20
C[C@@H]1CN([C@H](C)CO)C(=O)c2cc(NS(=O)(=O)c3ccc(Cl)cc3)ccc2O[C@@H](C)CCCCO[C@H]1CN(C)S(=O)(=O)c1ccc(F)cc1 | -53 | 103* | -6 | 100* | 110* | 8 | -9
C[C@@H]1CCCCO[C@@H](CN(C)C(=O)Cc2ccccc2)[C@@H](C)CN([C@H](C)CO)C(=O)c2cc(NC(=O)Nc3ccc(C(F)(F)F)cc3)ccc2O1 | -22 | 84 | 8 | . | . | . | .
COc1ccc2c3c(n(C)c2c1)[C@H](CO)N(Cc1nccs1)CC31CN(C)C1 | 23 | . | 5 | . | . | . | .
CN1c2ccc(-c3ccccc3)cc2[C@H]2[C@H](CCN2C(=O)Cc2cccnc2)[C@@H]1CO | 9 | 107* | -7 | 111* | 97* | -24 | -13
C[C@@H]1CN([C@@H](C)CO)C(=O)c2cc(-c3ccc(C#N)cc3)cnc2O[C@H]1CN(C)C(=O)Nc1ccc(C(F)(F)F)cc1 | 9 | . | -1 | . | . | . | .
COc1ccc2c3c(n(C)c2c1)[C@@H](CO)N(C(=O)Nc1c(C)noc1C)CC31CCN(CC2CC2)CC1 | 6 | . | -3 | . | . | . | .
CCCc1cn(CC[C@@H]2CC[C@H](NC(=O)C3CCOCC3)[C@H](CO)O2)nn1 | -11 | 73 | 2 | . | . | . | .
C[C@@H]1CN([C@@H](C)CO)S(=O)(=O)c2ccc(C3=CCCC3)cc2O[C@H]1CN(C)CC1CCCC1 | -64 | 107* | 2 | 97* | 82 | 41* | 105*
COc1ccc(CNC(=O)c2cc3c(c(-c4cccc(-c5ccc(C#N)cc5)c4)n2)[C@H](CCO)N([S@@](=O)C(C)(C)C)C3)cc1 | -69 | ? | . | 103* | 93 | 19 | 30*
N#Cc1ccc(-c2ccc3c(c2)[C@@H]2[C@@H](CCN2C(=O)Cc2ccccc2)[C@@H](CO)N3)cc1 | -60 | 98* | 0 | 100* | 100* | 8 | 40*
